# Only some compounds are listed: those with a hit (about 18% of all), similar ones and a draw of the others.
# IL-1B inflam inh – blocks inflammasome-driven IL-1 beta release; THP-1 LPS/ATP IL-1B secretion, AlphaLISA, 16 h; active compounds read low; activity change, % at 57.5 µM; 360,000 compounds, 4.7% hits; in the data active = activity change below about -50%; inconclusive = mostly about -30% to -49%
#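 Secreted IL-1B measured by AlphaLISA bead assay after 16 h compound exposure of THP-1 cells; compounds (final up to 57.5 uM) added 1 h before LPS (250 ng/mL) and ATP (1.25 mM) stimulation; lower signal means less secretion.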
# TDP1 cell CPT – DT40-hTDP1 cell growth loss with CPT | chicken DT40 Tdp1-/-;hTDP1 cells + 20 nM CPT, ATP luminescence, 48 h | Potency, µM (top dose mostly 46.2 µM), inactives show top-dose activity change, negative = growth inhibition, usual class: inhibitors | 420,000 compounds, 12% hits | AID 686979; note: potency is the fitted concentration of half-maximal effect; nearly all actives have a fitted effect of over 55% in size
#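 Chicken DT40 Tdp1-/- cells stably complemented with human TDP1 were seeded at 400 cells/well in medium containing 20 nM camptothecin, exposed to pin-transferred compounds, and grown at 37 °C for at least 48 hr. Viability was read as ATP luminescence.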
# TDP1 inh – TDP1 (human) enzyme inhibition. Q9NUW8. AID 485290. recombinant TDP1, AlphaScreen DNA substrate cleavage. Potency, µM (doses to about 130 µM), inactives show at the highest dose activity change, negative = inhibition, hits mostly inhibitors. 350,000 compounds, 0.28% hits; note: potency is the fitted concentration of half-maximal effect; nearly all actives have a fitted effect of over 40% in size
# Target sequence (Q9NUW8 whole entry, looked up): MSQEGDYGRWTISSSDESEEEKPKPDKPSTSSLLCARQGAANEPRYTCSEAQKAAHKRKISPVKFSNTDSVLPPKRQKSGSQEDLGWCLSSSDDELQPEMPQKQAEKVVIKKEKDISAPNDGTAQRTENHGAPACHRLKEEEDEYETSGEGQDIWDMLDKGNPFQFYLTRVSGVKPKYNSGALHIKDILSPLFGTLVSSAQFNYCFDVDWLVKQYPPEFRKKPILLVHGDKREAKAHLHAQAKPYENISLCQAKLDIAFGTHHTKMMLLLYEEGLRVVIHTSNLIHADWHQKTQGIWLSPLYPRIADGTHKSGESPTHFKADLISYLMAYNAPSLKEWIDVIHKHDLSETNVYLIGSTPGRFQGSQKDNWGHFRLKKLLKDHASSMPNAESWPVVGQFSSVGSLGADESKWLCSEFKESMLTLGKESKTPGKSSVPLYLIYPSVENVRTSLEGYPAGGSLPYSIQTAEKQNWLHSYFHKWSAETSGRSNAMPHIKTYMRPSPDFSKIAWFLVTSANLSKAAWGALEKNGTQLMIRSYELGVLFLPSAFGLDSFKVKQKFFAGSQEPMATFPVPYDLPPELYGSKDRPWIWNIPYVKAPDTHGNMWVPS
#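 Recombinant human Tdp1 (E. coli-expressed, 1 nM final) preincubated with compounds 15 min at room temperature, then 5'-biotin/3'-phosphotyrosine-FITC DNA substrate (15 nM final) added for 5 min. AlphaScreen beads (10 ug/ml final) added 10 min; cleavage lowers signal.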
# CtBP-E1A blk – CtBP/E1A binding inhibition | AlphaScreen GST-E1A/His-CtBP binding, 1536-well; active compounds read low | activity change, % (no concentration beside the values) | 340,000 compounds, 0.49% hits | AID 651724; in the data active = activity change below about -65%; inconclusive = mostly about -30% to -63%
#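 GST-E1A and His-tagged CtBP (125 nM each as 5X stock) were preincubated with pin-transferred compound for 2 h at 37 °C in the dark, then glutathione donor and nickel acceptor beads were added for 1 h before AlphaScreen reading.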
# DT40 TDP1 no CPT – qHTS for Inhibitors of human tyrosyl-DNA phosphodiesterase 1 (TDP1): qHTS in cells in absence of CPT | Potency, µM (titrated, usually from 46.2 µM), inactives show top-dose activity change, negative = growth inhibition, most hits filed as inhibitors | AID 686978, 2013 | DT40 Tdp1-/- hTDP1 cells, no CPT, ATP luminescence, 48 h | 420,000 compounds, 15% hits; note: potency is the fitted concentration of half-maximal effect; nearly all actives have a fitted effect of over 55% in size
#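 Luminescent ATP content (CellTiter-Glo) served as the growth readout. Knockout chicken DT40 cells expressing human TDP1 were exposed to compounds without camptothecin for a minimum 48 hr at 37 °C.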
# Six1-Eya2 inh – blocks human Six1 binding to Eya2; Q15475+O00167; AlphaScreen GST-Six1/His-Eya2 binding, biochemical; active compounds read low; activity change, % (concentration not given with the values); 360,000 compounds, 0.56% hits; AID 651725; in the data active = activity change below about -65%; inconclusive = mostly about -30% to -63%
#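 Six1/Eya2 binding was read as AlphaScreen signal after compounds were pinned into GST-Six1 plus His-tagged Eya2 (5X stock 250/500 nM) in pH 8.0 Tris/NaCl/TCEP buffer, beads added, then incubated 1 h, 37 C, dark.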
# Active calls of the source: *; ? = inconclusive; nt = no result given; [ ] = dose if it differs, or a comment. Unless noted, calls come from the whole dose curve; as a rule, active = well fitted curve in the direction sought with a large enough effect; inconclusive = small, poorly fitted or top-dose-only effect, or another doubt; inactive = no such curve, though single readings can be large; an effect the other way counts as inactive or inconclusive. % is set by controls: 0 for no effect and ±100 for the full control effect.
SMILES,IL-1B inflam inh,TDP1 cell CPT,TDP1 inh,CtBP-E1A blk,DT40 TDP1 no CPT,Six1-Eya2 inh
CCCN(C(=O)c1cn(CC(C)C)c(=O)c2cc(OC)c(OC)cc12)c1cccc(C)c1,nt,13µM*,3%,nt,15µM*,nt
COc1ccc(C(=O)COC(=O)[C@H](C)NS(=O)(=O)c2ccc(NC(C)=O)cc2)cc1OC,-93*,-6%,nt,3,-8%,-1
C[C@H](OC(=O)c1[nH]cnc1C(=O)N1CCN(C(=O)OC(C)(C)C)CC1)c1ccccc1,39,?,0%,-1,26µM*,10
Cc1ccc(SCc2nc(-c3ccncc3)no2)cc1,-7,5.8µM*,0%,13,13µM*,2
O=C(NCc1ccccc1Cl)C1CCCN(S(=O)(=O)c2cnc[nH]2)C1 (configuration not stated),0,3%,4%,3,-15%,-3
CN(C(=S)Nc1ccc(Oc2ccccc2)cc1)C1CCCCC1,-100*,?,3%,-13,26µM*,-11
COc1ccc(-c2cnc(N)nc2-c2ccc(OC)cc2)cc1,0,-20%,nt,0,-17%,6
COc1ccc(Cl)cc1Cn1c(C)c(C(=O)NCc2cccc(C(F)(F)F)c2)sc1=O,-59*,?,nt,4,?,-2
O=C(CCS(=O)(=O)c1ccc(Br)cc1)NCc1cccs1,10,-18%,22µM*,5,-2%,-20
C[C@@H]1CCCCO[C@@H](CN(C)C(=O)C2CCCCC2)[C@@H](C)CN([C@H](C)CO)C(=O)c2cc(NC(=O)NC3CCCCC3)ccc2O1,-15,23µM*,nt,-2,?,12
CCCn1c(N)c(C(=O)COC(=O)CCS(=O)(=O)c2ccc(C)cc2)c(=O)[nH]c1=O,-9,-5%,0%,-3,-7%,-1
Cc1ccc2c(c1)c1nc3ccccc3nc1n2C,-6,?,nt,nt,?,11
CN(CC(=O)Nc1ccc(F)cc1)C(=O)COc1ccc(C(=O)c2ccccc2)cc1,-18,?,2%,-13,21µM*,-8
NNc1nc(-c2ccccc2)cc(-c2ccccc2O)n1,-9,?,8%,-28,?,-16
COc1cc(C(=O)NCC(=O)NCCN2C(=O)S/C(=C\c3ccc4c(c3)OCO4)C2=O)cc(OC)c1OC,-5,?,nt,-25,-29%,-1
O=C(CN1C(=O)/C(=C/c2ccco2)SC1=S)Nc1ccc(O)c(C(=O)O)c1,-12,4%,-18%,nt,0%,-4
Cc1ccc(CC(=O)Nc2cccc([N+](=O)[O-])c2)cc1,-3,-23%,4%,nt,?,-9
COc1cc2c(cc1OC)C(=O)N1[C@H]3c4cc(Cl)ccc4OC[C@@H]3[C@H](c3ccccc3)[C@]1(C)C(=O)N2,-50*,21µM*,2%,-21,18µM*,-12
O=C(CSc1ccccc1F)NCCN1C(=O)CSC1=O,-2,0%,1%,10,-19%,5
COc1ccc2nc(-c3cccc(N)c3)[nH]c2c1,-28,?,-10%,6,23µM*,-6
CCOc1ccc(NC(=O)C(NS(=O)(=O)c2cccc3nsnc23)c2ccccc2)cc1 (configuration not stated),nt,?,12%,nt,?,nt
Cc1cc(Br)ccc1SCC(=O)OCC(O)=C(C#N)c1nc2ccccc2[nH]1,-102*,4.6µM*,nt,0,4.6µM*,2
CC(/C=N/NC(=O)Cc1cccn1C)=C\c1ccco1,-14,-22%,nt,-16,-23%,-25
O=S(=O)(c1ccc(-c2csc(=Nc3ccc(OC(F)(F)Cl)cc3)n2CCCO)cc1)N1CCCC1,nt,2.9µM*,5%,nt,2.3µM*,nt
COc1cccc(S(=O)(=O)Nc2ccc3c(c2)[C@@H]2C[C@H](CC(=O)NCCc4ccccc4)O[C@H](CO)[C@@H]2O3)c1,-13,23µM*,nt,-12,16µM*,30
SMILES,IL-1B inflam inh,TDP1 cell CPT,TDP1 inh,CtBP-E1A blk,DT40 TDP1 no CPT,Six1-Eya2 inh
Cc1c(C(=O)N2CCOCC2)c(S(=O)(=O)Nc2ccc(OC(F)(F)F)cc2)c(C)n1C,0,?,5%,0,-24%,2
O=C(Nc1cccc(Cl)c1)Nc1cccc(C(=O)O)c1,63,8%,nt,-2,-1%,-7
O=C(NCCc1nc2ccccc2[nH]1)c1ccc(Br)o1,-23,1%,6%[0.0935 µM],0,-7%,0
O=C(NC1CCCC1)c1ccc(CS(=O)(=O)c2ccc(Cl)cc2)o1,-15,-25%,0%,2,-11%,1
COc1ccc(/C=C2\C(=O)OCc3cc(OC)c(OC)cc32)cc1OC,-51*,?,5%,-7,-35%,-4
COc1ccc(C(=O)Nc2ccc(S(=O)(=O)N3CCCCC3)cc2)cc1OC,47,?,3%,?,?,-25
CN1CCN(C(=S)SCC(=O)N2CCCc3ccccc32)CC1,-3,7%,2%,-1,-28%,-1
CC(=O)Nc1ccc(C(=O)Nc2ccc(S(=O)(=O)N3CCCCC3)cc2)cc1,25,-29%,nt,3,-24%,-5
Cc1ccc2cc(C3CC(c4ccco4)=NN3C(=O)CCC(=O)O)c(Cl)nc2c1 (configuration not stated),-5,?,3%,-2,16µM*,-8
Cc1cccc(C(=O)N2CCC(=O)N([C@H](COCc3cccc(Cl)c3)Cc3ccccc3)CC2)c1,-11,23µM*,8%,2,18µM*,-7
O=C(NC1(C(F)(F)F)NC(=O)N(CCc2ccccc2)C1=O)c1ccc(Cl)cc1 (configuration not stated),nt,21µM*,0%,nt,?,nt
COc1cc2cc[n+]3cc4c(OC)c(OC)ccc4cc3c2cc1OC,nt,2.3µM*,-7%[56.1 µM],nt,2.9µM*,nt
Cc1cc(CNCCN(C)C)c(C)n1-c1cc(S(=O)(=O)N2CCOCC2)ccc1N1CCCC1,-6,?,nt,14,16µM*,-2
Cc1noc(C)c1S(=O)(=O)N1CCCCC1c1cc(C(=O)Nc2cccc3c2CCCC3)no1 (configuration not stated),-5,?,nt,-18,21µM*,3
c1ccc(-c2nc3ccccc3nc2N2CCOCC2)cc1,34,?,-4%,11,?,19
Cn1nnnc1SCC(=O)Nc1ccccc1Cl,-5,-17%,3%,-3,-8%,3
c1ccc(CCNc2ncnc3scc(C4COc5ccccc5O4)c23)cc1 (configuration not stated),0,?,0%,0,18µM*,-16
Cc1ccc2c(c1)[C@H]1[C@H](CO2)[C@H](c2ccccc2)[C@]2(C)C(=O)Nc3cc(F)c(F)cc3C(=O)N12,?,?,3%,-3,?,-6
